Results as given in PubChem BioAssay (NCI).
This is part of a sample that, as a whole, favours compounds with a hit. Of some 79,000 tested, about 15% had one in any assay. No stated cut-off is given here; in the data, active means growth inhibition above about 70%; inactive means the rest.

Columns and labels:
[1] = NCI Yeast Anticancer Drug Screen. Data for the rad50 strain (AID 155);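 further: 0% = growth of vehicle-only cultures of the same strain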; conditions: S. cerevisiae rad50 strain growth inhibition; at 50.0 µM; stronger effect = higher value
Procedure, shortened: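 Relative growth inhibition (compound vs vehicle) was measured in yeast with a defined repair-gene alteration.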

[2] = NCI Yeast Anticancer Drug Screen. Data for the mec2-1 strain (AID 157); conditions: S. cerevisiae mec2-1 strain, at 50.0 µM, stronger effect = higher value
Procedure, shortened: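 Mutant yeast (mec2-1) grown with compound; growth inhibition relative to vehicle control reported.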

[3] = NCI Yeast Anticancer Drug Screen. Data for the sgs1 mgt1 strain (AID 161);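 further: 0% = growth of cultures given vehicle only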; conditions: S. cerevisiae sgs1 mgt1 strain, at 50.0 µM, stronger effect = higher value
Procedure, shortened: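 Compounds are added to genetically altered yeast, and growth is compared with cultures given vehicle alone to give percent inhibition.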

[4] = NCI Yeast Anticancer Drug Screen. Data for the cln2 rad14 strain (AID 165);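 further: 0% = growth equal to vehicle treated cultures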; conditions: S. cerevisiae cln2 rad14 strain, at 50.0 µM, stronger effect = higher value
Procedure, shortened: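 Readout is yeast growth inhibition versus vehicle-treated controls, using a strain with cln2 and rad14 alterations exposed to compound.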

[5] = NCI Yeast Anticancer Drug Screen. Data for the bub3 strain (AID 167); conditions: S. cerevisiae bub3 mutant strain, at 50.0 µM, stronger effect = higher value
Procedure, shortened: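 Screening used yeast with an engineered genetic alteration affecting cell cycle control. Compound-exposed cultures were compared with vehicle cultures, and reduced growth was taken as inhibition.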

[6] = NCI Yeast Anticancer Drug Screen. Data for the mlh1 rad18 strain (AID 175); conditions: S. cerevisiae mlh1 rad18 strain growth inhibition; at 50.0 µM; stronger effect = higher value
Procedure, shortened: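 Genetically defined yeast (DNA repair-deficient) exposed to compounds; growth inhibition determined relative to vehicle.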

Measured: growth inhibition

COc1ccc(N(C)C(=S)c2ccccc2)cc1
inactive: [1] -49.5% | [2] -11.7% | [3] -15.4% | [4] -37.5% | [5] 0.45% | [6] -10.9%

COC(=O)c1cc(NC(=O)Nc2ccc(Cl)cc2[N+](=O)[O-])cc(C(=O)OC)c1
inactive: [1] -21.4% | [2] -13.3% | [3] -14.1% | [4] -68.2% | [5] -2.35% | [6] -11.1%

CCCCCCCCCCCCCCCCCCS
inactive: [1] -1.15% | [2] -25.3% | [3] -7.85% | [4] -14.7% | [5] 8.3% | [6] -5.7%

CCOC(=O)C(Cc1cccc2ccccc12)(NC(C)=O)C(=O)OCC
inactive: [1] -7.5% | [2] -4.55% | [3] -5.95% | [4] -31.9% | [5] 16.5% | [6] -14.8%

CN(C)C(SCc1c(Cl)c(Cl)c(Cl)c(Cl)c1Cl)=[N+](C)C
inactive: [1] 19.4% | [2] 6.3% | [3] 15.4% | [4] 11.8% | [5] 7.15% | [6] 28.6%

O=C1c2ccccc2C(=O)N1C/C=C/CN1C(=O)c2ccccc2C1=O
inactive: [1] 6.85% | [2] -5.7% | [3] 12.2% | [4] -9.4% | [5] 8.05% | [6] 2.5%

CC(=O)c1c(C)c(Cl)c(C)c(Cl)c1O
inactive: [1] -14.6% | [2] 2.75% | [3] 17.6% | [4] 7.4% | [5] 26.4% | [6] 7%

CC(O)(C(=O)c1ccccc1)c1ccccc1 (stereo not given)
inactive: [1] -16.4% | [2] -25.1% | [3] -16.4% | [4] -8.15% | [5] -18.4% | [6] 0.6%

O=C(NNc1ccccc1OCc1ccccc1)C(F)(F)F
inactive: [1] -0.25% | [2] -20.3% | [3] 0.35% | [4] 39.8% | [5] 27% | [6] 11.2%

CC(C)OC(=O)CC1CCCCC1
inactive: [1] -4% | [2] -4.4% | [3] -14.1% | [4] 2.95% | [5] 3.9% | [6] 3.15%

O=C1NC2c3ccccc3CCC12 (stereo not given)
inactive: [1] -1.55% | [2] -5.45% | [3] -1.5% | [4] -71.8% | [5] 8.65% | [6] -4.5%

CCCC1OCC(CC)([N+](=O)[O-])CO1 (stereo not given)
inactive: [1] 19.6% | [2] 15.7% | [3] 18.1% | [4] 9.3% | [5] -0.85% | [6] -5.7%

OCC1COC(c2ccc(Cl)cc2)O1 (stereo not given)
inactive: [1] -10.1% | [2] -10.4% | [3] -19.8% | [4] -17.9% | [5] -16.4% | [6] -7.75%

CNC(=O)c1cc(OC)ccc1O
inactive: [1] -25.9% | [2] -9.7% | [3] -4.3% | [4] -32.3% | [5] -3.6% | [6] 12.4%

CCCOC(=O)/C=C/c1ccc(OC)cc1
inactive: [1] -10.7% | [2] -18.9% | [3] -16.1% | [4] -12.2% | [5] -14.4% | [6] -27.4%

COc1ccc2c(c1)C=C(C(C)(C)C)NS2(=O)=O
inactive: [1] 23.6% | [2] -22.6% | [3] 2% | [4] -12.7% | [5] 59% | [6] 63.4%

O=c1c2ccccc2on1CN1CCN(Cn2oc3ccccc3c2=O)CC1
inactive: [1] 3.6% | [2] -11.1% | [3] -8% | [4] -12.9% | [5] -12.1% | [6] 5.05%

O=S(=O)(Nc1ncccn1)c1ccc(N=NSC2=NC=NC3=NC=NC32)cc1 (stereo not given)
inactive: [1] 21.3% | [2] 17.4% | [3] 20.5% | [4] 4% | [5] 0.05% | [6] 11.8%

CCCC1([N+](=O)[O-])CCC(C)(O)C(/C(C)=N\O)C1 (stereo not given)
inactive: [1] 7.05% | [2] -9.5% | [3] 25.5% | [4] -0.15% | [5] 26.1% | [6] 40.2%

COc1ccc(CCNC(=O)c2cccc(Cl)c2)cc1OC
inactive: [1] -7.05% | [2] -28.9% | [3] -23.1% | [4] -44.6% | [5] -22% | [6] -12.2%
